Test results published in PubChem BioAssay (EPA / NIEHS).
Inconclusive results are not listed. Active and inactive are the calls of the source. The calls were made as follows, unless noted: active = hit-call score of the fitted dose curve at least 0.9, where 1 is the maximum; inactive = score below 0.9.

Assays:
[1] = ACEA_ER_80hr: ACEA Biosciences xCELLigence Real-Time Cell Analysis on Estrogen Receptor Agonism for Proliferation (AID 2282667; active = hit-call score of the fitted dose curve at least 0.9, where 1 is the maximum); settings: T47D proliferation, impedance (xCELLigence), 80 h
In short: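 Cell-growth kinetics were measured by impedance in T47D cells treated continuously with compound (top 100 uM final, 1:4 steps, 8 points). Activity at 80 h was scored as signal gain over the DMSO baseline.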

[2] = ATG_CRE_CIS: Attagene CIS-FACTORIAL HepG2 Assay for human cAMP Responsive Element (CRE) binding protein 3 (AID 2282926); settings: HepG2 CRE cis-reporter, Attagene multiplexed mRNA; actives raise or lower the signal
In short: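 Cells carrying cis-regulated reporter constructs respond through their own endogenous factors. After 24 h treatment, RNA is reverse-transcribed, amplified, labelled and sized by capillary electrophoresis; up- and down-regulation are both scored against vehicle.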

[3] = target: CCAAT/enhancer-binding protein beta (Homo sapiens) (UniProt P17676); test: ATG_C_EBP_CIS: Attagene CIS-FACTORIAL HepG2 Assay for human CCAAT/Enhancer Binding Protein (C/EBP) beta (AID 2282927); settings: HepG2 Attagene cis-factorial transcription factor reporter; actives raise or lower the signal
In short: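 Changes in reporter mRNA, rather than exogenous chimeric receptor activity, reflect native C/EBP signalling in transfected HepG2 cells dosed for 24 h; transcripts are detected by RT-PCR and capillary electrophoresis.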

[4] = ATG_CMV_CIS: Attagene CIS-FACTORIAL HepG2 Assay for human CMV (Internal Marker) (AID 2282928); settings: HepG2 CMV promoter reporter, transcription factor profiling; actives raise or lower the signal;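 also: endpoint acts as a background internal control marker rather than a target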
In short: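 Fluorescence intensity of RT-PCR-derived reporter fragments, resolved by capillary electrophoresis, gives the signal. HepG2 liver cells bearing transfected cis-element reporters were treated 24 h; activity in either direction was fit relative to DMSO-treated controls.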

[5] = ATG_DR4_LXR_CIS: Attagene CIS-FACTORIAL HepG2 Assay for human Liver X Receptor (LXR), DR4 submotif (AID 2282929); settings: HepG2 Attagene DR4 cis-reporter, mRNA transcription; actives raise or lower the signal
In short: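 Total RNA from 24 h-treated, MRTU-transfected HepG2 cells underwent reverse transcription, PCR, fluorescent primer extension and restriction digestion before capillary electrophoresis. Both increases and decreases in reporter signal were fitted against DMSO.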

[6] = target: Aryl hydrocarbon receptor (Homo sapiens) (UniProt P35869); test: ATG_Ahr_CIS: Attagene CIS-FACTORIAL HepG2 Assay for human Aryl Hydrocarbon Receptor (Ahr) (AID 2282930); settings: HepG2 AhR cis-factorial reporter transcription; actives raise or lower the signal
In short: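 HepG2, transient MRTU (cis) transfection, 24 h exposure. RNA → cDNA → PCR → 6-FAM primer extension → HpaI 2 h 37 C → CE. Fit: bidirectional, DMSO baseline.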

[7] = ATG_AP_1_CIS: Attagene CIS-FACTORIAL HepG2 Assay for human Activator Protein 1 (AP-1) (AID 2282931); settings: HepG2 Attagene cis-factorial AP-1 reporter mRNA; actives raise or lower the signal
In short: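 HepG2, transient cis-reporter transfection; 24 h; readout RT-PCR/CE fluorescence; DMSO baseline, gain and loss fitted.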

[8] = ATG_BRE_CIS: Attagene CIS-FACTORIAL HepG2 Assay for human Bone Morphogenetic Protein (BMP) Response Element (BRE) (AID 2282933); settings: HepG2 BMP response element reporter, Attagene transcription factor profiling; actives raise or lower the signal
In short: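 Gain- or loss-of-signal was derived by bidirectional fitting against DMSO controls. The signal came from reporter mRNA, measured by RT-PCR and capillary electrophoresis, in HepG2 cells transiently carrying multiple reporter units and dosed for 24 h.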

[9] = target: Retinoic acid receptor alpha (Homo sapiens) (UniProt P10276); test: ATG_DR5_RAR_CIS: Attagene CIS-FACTORIAL HepG2 Assay for human Retinoic Acid Receptor Alpha (RARE), DR5 submotif (AID 2282934); settings: HepG2 Attagene cis-factorial RARE DR5 reporter, mRNA; actives raise or lower the signal
In short: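 HepG2, transient cis-reporter transfection, 24 h exposure. mRNA readout: RT-PCR, FAM label, HpaI cut, capillary electrophoresis. DMSO baseline, gain/loss fitting.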

[10] = target: Transcription factor E2F1 (Homo sapiens) (UniProt Q01094); test: ATG_E2F_CIS: Attagene CIS-FACTORIAL HepG2 Assay for human E2F Transcription Factor 1 (AID 2282935); settings: HepG2 Attagene cis-reporter, E2F reporter RNA transcripts; actives raise or lower the signal
In short: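 Gain or loss of reporter transcript, fitted against DMSO, reflects E2F1-driven transcription. Transiently transfected HepG2 dosed 24 h before RNA isolation. Quantified by fluorescent RT-PCR products separated by capillary electrophoresis.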

[11] = ATG_E_Box_CIS: Attagene CIS-FACTORIAL HepG2 Assay for human Enhancer Box (E-box) (AID 2282936); settings: HepG2 E-box cis-reporter transcription, actives raise or lower the signal
In short: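 E-box-driven reporter transcripts measured in transiently transfected HepG2 after 24 h exposure: RNA reverse-transcribed, PCR-amplified, fluorescently labelled, digested and resolved by capillary electrophoresis. Gain or loss relative to DMSO.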

[12] = ATG_M_61_CIS: Attagene CIS-FACTORIAL HepG2 Assay for M61 Transcription Factor (Internal Marker) (AID 2282937); settings: HepG2 Attagene CIS-FACTORIAL M61 internal marker reporter; actives raise or lower the signal
In short: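 Transfect HepG2 with MRTUs; dose 24 h; isolate RNA; reverse-transcribe with DNase I treatment; PCR-amplify, FAM-label and cut with HpaI for 2 h at 37 C; resolve by CE. Bidirectional fitting against DMSO.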

[13] = ATG_EGR_CIS: Attagene CIS-FACTORIAL HepG2 Assay for human Early Growth Response 1 (EGR1) (AID 2282938); settings: HepG2 Attagene CIS-FACTORIAL EGR reporter mRNA; actives raise or lower the signal
In short: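 After a 24 h treatment of transiently transfected HepG2 cells, total RNA was reverse-transcribed and reporter sequences PCR-amplified, labelled and run on capillary electrophoresis. Reporters sit under cis-regulatory promoters sensing endogenous factors.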

[14] = ATG_M_19_CIS: Attagene CIS-FACTORIAL HepG2 Assay for M19 Transcription Factor (Internal Marker) (AID 2282939); settings: HepG2 Attagene CIS-FACTORIAL M19 internal marker reporter; actives raise or lower the signal
In short: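 Following a 24 h exposure, RNA from transfected HepG2 cells was reverse-transcribed, PCR-amplified with reporter-specific primers, end-labelled with 6-FAM and HpaI-digested before capillary separation. Values represent gain or loss versus DMSO.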

[15] = ATG_ERE_CIS: Attagene CIS-FACTORIAL HepG2 Assay for Estrogen Response Element (ERE) (AID 2282940); settings: HepG2 ERE cis-reporter, Attagene RNA transcript; actives raise or lower the signal
In short: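 HepG2, transient cis-reporter units, 24 h exposure. RNA isolated, oligo(dT) RT, reporter-specific PCR, FAM extension, HpaI cut, CE detection. Gain/loss-of-signal vs DMSO.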

[16] = target: Hepatocyte nuclear factor 3-beta (Homo sapiens) (UniProt Q9Y261); test: ATG_FoxA2_CIS: Attagene CIS-FACTORIAL HepG2 Assay for human Forkhead box A2 (FOXA2) (AID 2282942); settings: HepG2 cis-reporter transcription factor activity, 24 h; actives raise or lower the signal
In short: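 24 h dosing of HepG2 bearing cis-reporter constructs; mRNA readout by RT-PCR/CE fluorescence; bidirectional fit, DMSO baseline.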

[17] = ATG_FoxO_CIS: Attagene CIS-FACTORIAL HepG2 Assay for human Forkhead box O (FoxO) (AID 2282943); settings: HepG2 Attagene cis-reporter, FoxO element, mRNA; actives raise or lower the signal
In short: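 Human hepatoma HepG2 cells carry transiently introduced reporter transcription units controlled by cis promoter elements. Chemical treatment lasted 24 h, and mRNA signal was compared with DMSO.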

[18] = ATG_GATA_CIS: Attagene CIS-FACTORIAL HepG2 Assay for human GATA Binding Protein (AID 2282944); settings: HepG2 GATA cis-element reporter, Attagene multiplex mRNA; actives raise or lower the signal
In short: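 DMSO serves as negative control and baseline for bidirectional fitting of reporter mRNA changes. HepG2 cells bearing transiently transfected cis-promoter reporters were exposed 24 h; transcripts detected via RT-PCR and capillary electrophoresis.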

[19] = ATG_Ets_CIS: Attagene CIS-FACTORIAL HepG2 Assay for human Erythroblast Transformation Specific (ETS) (AID 2282941); settings: HepG2 ETS cis-reporter transcription, actives raise or lower the signal
In short: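 Multiplexed reporter transcript profiling: HepG2, 24 h treatment, total RNA to cDNA, PCR, 6-FAM labelling, HpaI cut, capillary electrophoresis. Gain- or loss-of-signal fitted against DMSO.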

Measured: AC50

CCAAT/enhancer-binding protein beta (Homo sapiens), sequence (P17676 whole entry, looked up): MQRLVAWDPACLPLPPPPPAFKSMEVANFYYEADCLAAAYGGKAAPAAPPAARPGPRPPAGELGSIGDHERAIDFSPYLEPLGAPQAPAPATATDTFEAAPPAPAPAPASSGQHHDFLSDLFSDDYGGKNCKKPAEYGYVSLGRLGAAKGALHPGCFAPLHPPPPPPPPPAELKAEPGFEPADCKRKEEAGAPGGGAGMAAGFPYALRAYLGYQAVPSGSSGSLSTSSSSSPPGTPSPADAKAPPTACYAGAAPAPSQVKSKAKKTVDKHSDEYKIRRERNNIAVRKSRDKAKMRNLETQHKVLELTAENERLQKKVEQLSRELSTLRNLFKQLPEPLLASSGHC
Hepatocyte nuclear factor 3-beta (Homo sapiens), sequence (Q9Y261 whole entry, looked up): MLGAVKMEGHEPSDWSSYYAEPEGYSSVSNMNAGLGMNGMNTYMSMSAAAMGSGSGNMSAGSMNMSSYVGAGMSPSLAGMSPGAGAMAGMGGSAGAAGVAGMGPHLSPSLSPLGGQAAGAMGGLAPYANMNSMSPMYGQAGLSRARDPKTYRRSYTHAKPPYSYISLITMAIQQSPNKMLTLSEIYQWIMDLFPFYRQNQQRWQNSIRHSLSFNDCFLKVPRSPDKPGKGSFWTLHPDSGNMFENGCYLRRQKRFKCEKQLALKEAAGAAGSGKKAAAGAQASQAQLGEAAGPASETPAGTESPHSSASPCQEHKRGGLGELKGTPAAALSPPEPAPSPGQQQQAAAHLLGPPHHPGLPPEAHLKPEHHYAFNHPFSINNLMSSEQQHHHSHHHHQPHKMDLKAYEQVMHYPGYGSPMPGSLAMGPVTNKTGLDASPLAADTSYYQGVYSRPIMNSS
Aryl hydrocarbon receptor (Homo sapiens), sequence (P35869 whole entry, looked up): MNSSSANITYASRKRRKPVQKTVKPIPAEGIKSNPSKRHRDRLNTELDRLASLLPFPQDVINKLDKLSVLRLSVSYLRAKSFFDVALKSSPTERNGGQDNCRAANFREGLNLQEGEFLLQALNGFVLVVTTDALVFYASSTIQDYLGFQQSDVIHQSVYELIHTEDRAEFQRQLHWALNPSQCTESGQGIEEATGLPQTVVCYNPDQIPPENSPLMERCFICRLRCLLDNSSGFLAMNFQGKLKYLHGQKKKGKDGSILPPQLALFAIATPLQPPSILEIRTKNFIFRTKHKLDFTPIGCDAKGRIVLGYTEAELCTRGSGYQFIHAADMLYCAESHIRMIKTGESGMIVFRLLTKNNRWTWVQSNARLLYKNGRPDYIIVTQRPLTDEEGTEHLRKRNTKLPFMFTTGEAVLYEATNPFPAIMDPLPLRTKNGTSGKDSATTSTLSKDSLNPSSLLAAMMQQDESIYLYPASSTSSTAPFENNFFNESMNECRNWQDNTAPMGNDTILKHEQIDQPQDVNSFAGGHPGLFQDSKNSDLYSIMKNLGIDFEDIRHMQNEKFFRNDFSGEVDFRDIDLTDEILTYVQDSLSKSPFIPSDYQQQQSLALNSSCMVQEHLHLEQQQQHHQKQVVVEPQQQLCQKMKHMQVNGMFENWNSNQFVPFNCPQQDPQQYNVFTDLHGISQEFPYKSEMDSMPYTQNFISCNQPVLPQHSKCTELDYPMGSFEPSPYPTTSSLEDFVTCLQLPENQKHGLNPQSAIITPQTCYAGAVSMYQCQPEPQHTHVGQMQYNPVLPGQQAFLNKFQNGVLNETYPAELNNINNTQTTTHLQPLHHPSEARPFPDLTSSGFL
Retinoic acid receptor alpha (Homo sapiens), sequence (P10276 whole entry, looked up): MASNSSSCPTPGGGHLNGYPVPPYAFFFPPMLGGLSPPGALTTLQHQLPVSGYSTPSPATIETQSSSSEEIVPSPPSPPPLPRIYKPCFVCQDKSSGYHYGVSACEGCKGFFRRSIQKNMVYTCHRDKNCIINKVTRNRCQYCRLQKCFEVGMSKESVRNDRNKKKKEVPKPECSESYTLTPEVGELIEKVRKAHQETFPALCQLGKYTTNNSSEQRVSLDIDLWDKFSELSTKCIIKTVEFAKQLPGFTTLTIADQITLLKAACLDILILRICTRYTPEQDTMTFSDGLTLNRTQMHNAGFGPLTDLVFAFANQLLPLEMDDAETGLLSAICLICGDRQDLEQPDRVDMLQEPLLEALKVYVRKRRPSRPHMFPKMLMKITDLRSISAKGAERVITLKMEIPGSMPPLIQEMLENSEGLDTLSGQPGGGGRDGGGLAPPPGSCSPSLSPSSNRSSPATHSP
Transcription factor E2F1 (Homo sapiens), sequence (Q01094 whole entry, looked up): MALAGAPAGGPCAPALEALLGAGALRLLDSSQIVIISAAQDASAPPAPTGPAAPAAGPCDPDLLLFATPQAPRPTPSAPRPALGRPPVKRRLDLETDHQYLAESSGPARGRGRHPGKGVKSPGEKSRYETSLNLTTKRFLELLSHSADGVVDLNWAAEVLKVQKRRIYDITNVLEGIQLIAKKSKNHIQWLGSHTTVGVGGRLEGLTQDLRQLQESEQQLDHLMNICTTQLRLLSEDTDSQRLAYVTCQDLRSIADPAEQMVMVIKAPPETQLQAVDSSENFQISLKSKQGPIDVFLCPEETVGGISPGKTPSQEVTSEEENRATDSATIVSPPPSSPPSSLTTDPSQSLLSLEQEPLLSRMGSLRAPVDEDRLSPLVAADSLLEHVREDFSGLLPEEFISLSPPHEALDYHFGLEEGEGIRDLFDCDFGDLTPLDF

O=C(Oc1ccccc1)c1ccccc1O
not listed: [19]
inactive: all other assays above

O=c1c(O)c(-c2ccc(O)cc2O)oc2cc(O)cc(O)c12
active: [1] 47.5 µM | [8] 19.3 µM
not listed: [15] | [18]
inactive: all other assays above

CC(=O)OCc1ccccc1
inactive: all assays above

Cc1c(O)cccc1O
active: [6] 37.8 µM | [15] 61.4 µM
not listed: [12]
inactive: all other assays above
